Compounds with a hit are over-represented: about 2.2% of the library has one in this group of screens.
ADAM17 inh: ADAM17 inhibitors, primary screen, biochemical, QFRET; Disintegrin and metalloproteinase domain-containing protein 17 (Homo sapiens), P78536; recombinant ADAM17, EDANS/DABCYL FRET peptide cleavage; inhibition, % at 6.95 µM; actives 0.83% (n = 370,000); AID 720648, 2013;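 active = inhibition above the mean of compounds lying between control limits plus 3 SD, set per campaign, cut at about 8.5% in these data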;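 also: 0% = DMSO-only wells as the low control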
GC-A act: GC-A stimulated cGMP production enhancers – HEK293 GC-A cells, cGMP TR-FRET, EC30 ANP, primary screen; Atrial natriuretic peptide receptor 1 (Homo sapiens), P16066; 0% at EC30 ANP, 100% saturating ANP; activation, % at 10 µM; actives 0.14% (n = 370,000); in the data active = activation above about 40%
ADAM10 inh: human ADAM10 inhibitors, primary screen, biochemical, QFRET, HTS | inhibition, % at 7 µM | AID 720582, 2013 | Disintegrin and metalloproteinase domain-containing protein 10 (Homo sapiens), O14672 | actives 0.62% (n = 370,000) | recombinant ADAM10, EDANS/DABCYL FRET peptide cleavage, 3 h;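 active = inhibition above a per-campaign cutoff equal to the mean of compounds falling between control-based bounds plus 3 SD, cut at about 20% in these data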;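 also: 0% = DMSO wells while the 100% control is not disclosed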
NPR2 activator: human GC-B receptor activators, primary screen, HEK293 GC-B cells, cGMP TR-FRET, EC30 CNP | Atrial natriuretic peptide receptor 2 (Homo sapiens), P20594 | 0% at EC30 CNP, 100% saturating CNP | activation, % at 10 µM | actives 0.11% (n = 370,000) | AID 1920062, 2024;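 active = activation at 10 µM reaching about 35% in either raw or pattern-adjusted values, limit read from the data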
Target sequence (P20594 whole entry, looked up): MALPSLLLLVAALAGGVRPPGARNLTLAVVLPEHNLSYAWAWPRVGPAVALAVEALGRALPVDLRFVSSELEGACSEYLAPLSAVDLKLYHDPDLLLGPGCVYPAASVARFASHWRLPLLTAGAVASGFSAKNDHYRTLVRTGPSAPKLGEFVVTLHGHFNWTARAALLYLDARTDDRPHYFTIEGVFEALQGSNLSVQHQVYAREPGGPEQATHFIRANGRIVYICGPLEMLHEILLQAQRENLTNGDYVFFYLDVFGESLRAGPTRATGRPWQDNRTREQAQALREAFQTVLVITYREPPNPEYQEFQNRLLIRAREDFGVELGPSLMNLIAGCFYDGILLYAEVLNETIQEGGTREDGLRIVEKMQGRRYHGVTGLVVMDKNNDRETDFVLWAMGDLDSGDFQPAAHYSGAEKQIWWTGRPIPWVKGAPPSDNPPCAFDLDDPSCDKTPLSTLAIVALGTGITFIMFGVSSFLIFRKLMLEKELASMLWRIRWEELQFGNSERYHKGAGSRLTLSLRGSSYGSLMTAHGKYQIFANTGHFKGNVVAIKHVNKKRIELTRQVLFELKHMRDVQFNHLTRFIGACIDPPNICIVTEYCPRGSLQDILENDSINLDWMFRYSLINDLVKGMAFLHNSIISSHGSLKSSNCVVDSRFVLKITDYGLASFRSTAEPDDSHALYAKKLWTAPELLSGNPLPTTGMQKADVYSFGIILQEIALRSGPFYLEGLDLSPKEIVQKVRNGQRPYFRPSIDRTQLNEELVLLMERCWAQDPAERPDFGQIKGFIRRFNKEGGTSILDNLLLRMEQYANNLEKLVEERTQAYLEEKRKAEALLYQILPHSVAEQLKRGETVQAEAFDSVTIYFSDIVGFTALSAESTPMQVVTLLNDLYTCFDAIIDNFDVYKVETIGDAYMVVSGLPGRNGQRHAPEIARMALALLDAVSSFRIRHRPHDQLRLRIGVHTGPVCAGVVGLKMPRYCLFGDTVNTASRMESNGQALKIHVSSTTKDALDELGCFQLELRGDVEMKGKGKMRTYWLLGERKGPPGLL
proKLK7 act: proKLK7 zymogen activators, primary screen, biochemical, fluorescence intensity; Kallikrein-7 (Homo sapiens), P49862; purified proKLK7, EDANS-DABCYL substrate fluorescence; 100% is mature enzyme control, 0% vehicle; activation, % at 7 µM; actives 0.9% (n = 370,000); AID 652039, 2013;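 active = activation above the mean of all tested compounds plus 3 SD, computed per campaign excluding outliers beyond control limits, cut at about 13% in these data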
KLK7 act conf: proKLK7 zymogen activators, confirmation, biochemical, fluorescence intensity, triplicate; actives 68% (n = 3,200); activation, % at 7 µM; AID 686949, 2013; purified proKLK7, EDANS-DABCYL substrate fluorescence; scaled: vehicle 0, mature enzyme 100; shares compounds with proKLK7 act;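 active = activation, as change over the incubation, above the mean of all tested compounds plus 3 SD, cut at about 13% in these data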
EDANS interfere: EDANS-DABCYL substrate optical interference, artefact control for kallikrein-7 zymogen activator project, biochemical, fluorescence intensity, high throughput | activation, % at 7 µM | no enzyme, 4 h; solvent 0%, active enzyme control 100% | shares compounds with proKLK7 act | actives 80% (n = 3,200);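 active = activation above the all-compound mean plus 3 SD, ignoring values outside control-based bounds, cut at about 4.8% in these data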;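 also: value is the 4 h activation minus the activation read at time zero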
K7 EDANS ctr: counter-screen for kallikrein-7 activators: EDANS-DABCYL interference, dose response | shares compounds with proKLK7 act | EDANS-DABCYL peptide fluorescence interference, no enzyme | EC50, µM | actives 20% (n = 250) | AID 720493;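 active = compounds that raise the fluorescence signal in this interference counterscreen, with EC50 at or below 10 µM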;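 also: intact quenched peptide substrate alone read at 355 nm excitation and 520 nm emission; signal is fluorescence gain from T0 to T4 after four hours at room temperature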
* hit, by the source's call; i = inactive; · = no result given.

SMILES	ADAM17 inh	GC-A act	ADAM10 inh	NPR2 activator	proKLK7 act	KLK7 act conf	EDANS interfere	others
CN(C)CCCNC(=O)C[C@H]1C[C@H](C(=O)N2CCOCC2)[C@@]2(C)c3[nH]c4cc(-c5ccco5)ccc4c3CCN2C1=O	-119	-2	-406	-5	54*	56*	57*
Cc1cc(C(=O)COc2ccc3ccc(=O)oc3c2)c(C)n1Cc1cccs1	-267	-1	i	2	78*	73*	89*
COc1ccc(Cn2c(NC(=O)c3ccccc3)nc(Cc3ccccc3)c2Cc2ccccc2)c(OC)c1	3	5	-3	-8	-11	·	·
C=CCn1c(=O)c2c3c(sc2n2c(Nc4ccccc4)nnc12)CCCC3	3	26	6	26	0	·	·
Clc1ccc(CN2CCN(N=Cc3ccncc3)CC2)cc1	2	0	3	3	0	·	·
Cn1c(=O)c2cc(NC(=S)NC3CC3)ccc2n1Cc1ccc(F)cc1	-157	1	i	0	14*	9	14*
CSc1nc2nc(Cl)c(Cl)nc2[nH]1	i	1	i	-3	26*	45*	46*
CC(C)CCNC(=O)c1cc2c(=O)n3ccccc3nc2s1	i	11	i	-1	63*	33*	41*
COC(=O)[C@@]1(OC(C)=O)CC(OC(C)=O)[C@H](OC(C)=O)[C@H](OC(C)=O)C1Br (some centres not stated)	-2	3	-1	-4	·	·	·
O=C(Oc1cc2oc(=O)c3c(c2cc1Cl)CCCC3)c1cccs1	i	1	i	-1	62*	260*	223*
O=C(Oc1cc2oc(=O)c3c(c2cc1Cl)CCCC3)c1ccco1	i	6	i	2	55*	397*	406*
Cc1ccnc(NC(=O)c2ccc([N+](=O)[O-])o2)c1	-13	-4	-34	-3	8	·	·
CC[C@@H](CCC(=O)N(c1ccccc1)c1ccccc1)c1ccc(C)cc1	5	-24	2	-16	0	·	·
COC(=O)COc1ccc(-c2ccccc2)cc1C=O	-32	-2	-109	-11	14*	-12	-16
c1ccc2c(c1)-c1nc3ccccc3cc1C2N1CCCCC1 (configuration not stated)	3	0	-6	-1	0	·	·
CC(=O)N1CCc2cc(S(=O)(=O)NC3CCN(C(=O)C(C)(C)C)CC3)ccc21	-4	3	-2	-8	0	·	·
COc1cc2c(cc1OC)CN(CC(=O)NC(=O)NCc1ccccc1)CC2	-29	-1	-77	0	15*	3	4.4*
CS(=O)(=O)Nc1ccc(-c2cnc3cccnn23)cc1	-106	7	-325	1	76*	14*	11*	K7 EDANS ctr=i
COc1ccc(NC(=O)c2sc3nc(-c4cccnc4)ccc3c2N)cc1	-3	9	-6	0	0	·	·
CN(C(=O)C1CCCO1)c1nnc(-c2cnccn2)s1 (configuration not stated)	-10	0	-15	-1	54*	39*	81*
O=C(OC12CCCN(C1)/C(=C/c1cccc(Cl)c1)C2)c1cccc(F)c1 (configuration not stated)	2	-1	4	-4	0	·	·
COc1ccccc1Oc1c(C)oc2c(CN3CCN(C)CC3)c(O)ccc2c1=O	i	1	i	-4	77*	69*	76*
COC(=O)[C@]12C[C@H](CC(=O)N3CCSCC3)C(=O)N(Cc3ccco3)C1=C[C@H](C(C)C)O[C@@H]2C1CC1	4	-5	6	-2	0	·	·
CCOc1cc(C(c2c(C)[nH][nH]c2=O)c2c(C)[nH][nH]c2=O)ccc1OCc1ccc([N+](=O)[O-])cc1	1	4	10	13	0	·	·
CC(=O)Nc1c2c3c(cccc3n(C)c1=O)C(=O)c1ccccc1-2	-21	-2	-63	-3	23*	23*	21*
SMILES	ADAM17 inh	GC-A act	ADAM10 inh	NPR2 activator	proKLK7 act	KLK7 act conf	EDANS interfere	others
CCc1c(-c2ccccc2)nc2nc(C)c(C)nn12	-27	2	-102	0	15*	-4	0
O=C(NCCc1ccccc1)c1coc(=O)c(Br)c1	-195	11	-431	-4	14*	32*	26*	K7 EDANS ctr=i
O=C(CCNC(=O)c1ccccc1Cl)Nc1cc(C(F)(F)F)ccc1Cl	-4	5	-3	3	0	·	·
COC(=O)c1cc(OC)c(OC)cc1N=CC1=C(O)CC(C)(C)CC1=O	-5	7	-6	4	-1	·	·
COc1cc(/C=C/c2cc[n+](C)cc2)ccc1OCC(=O)Nc1ccccc1	-16	-1	-42	2	24*	28*	25*
Cc1c(NS(=O)(=O)c2cccc(C(=O)NCc3ccccc3Cl)c2)c(=O)n(-c2ccccc2)n1C	-2	0	-5	-2	0	·	·
COc1ccc(CNCc2c(O)c(Cl)cc3c(C)c(C)c(=O)oc23)c(OC)c1	i	4	i	1	32*	74*	78*
CC(OC(=O)c1ccc(C(C)(C)C)cc1)C(=O)NC1CCCCC1C (configuration not stated)	-2	-1	-9	5	0	·	·
C[C@H]1[C@@H](NC(=O)C(c2ccccc2)c2ccccc2)CC[C@@]23CCCN2C(=O)CCC[C@@H]13	0	-7	2	-7	·	·	·
CCOC(=O)N1CCN(C(=O)C[C@H]2C[C@@]3(C(=O)OC)C(=C[C@H](C(C)(C)C)O[C@@H]3C)N(Cc3ccco3)C2=O)CC1	0	-5	8	-1	0	·	·
CO[C@H]([C@H](C)/C=C/N(C)C=O)[C@@H](C)C(=O)CC[C@H](C)[C@H](O)[C@H](C)[C@H]1OC(=O)/C=C/C(C)=C/C[C@H](O)C[C@@H]2C=CC[C@@H](C[C@H](OC)[C@@]3(CO3)[C@@H](OC)C[C@@H](OC)[C@@H]1C)O2	-3	-36	-2	-29	·	·	·
CCOC(=O)[C@]12CCCCC/C=C\1N(Cc1ccc(OC)cc1)C(=O)[C@H]2CC(=O)NCCCCc1ccccc1	8	1	17	-6	0	·	·
CCOc1cc(C2C3=C(CCCC3=O)N(CCC(=O)O)C3=C2C(=O)CCC3)ccc1OS(=O)(=O)c1ccc(C)cc1	-456	4	i	3	20*	30*	32*

Screening data from PubChem.
